# An excerpt weighted towards active compounds, which were near 2.4% of everything screened.
# Cruzain Triton: qHTS Assay for Promiscuous and Specific Inhibitors of Cruzain (with detergent) | Cruzipain (Trypanosoma cruzi), P25779 | purified cruzain, Z-FR-AMC fluorescence, 0.01% Triton | Potency, µM, hits mostly inhibitors | 200,000 compounds, 0.43% hits | AID 1478, 2009; note: nearly all actives have a fitted effect of over 40% in size
# Target sequence (P25779 123-467 limits assumed): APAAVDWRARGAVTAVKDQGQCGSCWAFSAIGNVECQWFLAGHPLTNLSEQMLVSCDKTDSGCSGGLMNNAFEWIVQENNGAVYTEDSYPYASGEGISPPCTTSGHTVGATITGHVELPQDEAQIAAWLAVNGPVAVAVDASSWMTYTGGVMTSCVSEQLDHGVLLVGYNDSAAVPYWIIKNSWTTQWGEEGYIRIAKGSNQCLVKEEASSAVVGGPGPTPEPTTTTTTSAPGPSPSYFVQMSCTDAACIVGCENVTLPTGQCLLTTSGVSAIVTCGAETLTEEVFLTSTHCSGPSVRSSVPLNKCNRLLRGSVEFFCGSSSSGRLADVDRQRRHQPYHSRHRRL
#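 Detergent-containing run (0.01% Triton X-100) in acetate buffer pH 5.5 with 5 mM DTT: enzyme at 1.5 nM final, 15 min compound preincubation at room temperature, then 2 uM Z-FR-AMC substrate. Activity taken as 60 s fluorescence increase at 360/450 nm.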
# Cruzain inh noDet: qHTS Assay for Promiscuous and Specific Inhibitors of Cruzain (without detergent) | Cruzipain (Trypanosoma cruzi), P25779 | purified cruzain, Z-FR-AMC fluorescence, no detergent | Potency, µM, most hits filed as inhibitors | 200,000 compounds, 2.3% hits; note: nearly all actives have a fitted effect of over 40% in size
#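 Detergent-free condition (0.00005% Triton X-100) in acetate buffer pH 5.5 with DTT. 1.5 nM enzyme and compound were pre-mixed 15 min, then 2 uM Z-FR-AMC substrate added; reaction progress from fluorescence change between first and third reads (60 s).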
# Numbers stand for hits; - = inactive; ? = inconclusive. Calls come from the whole dose curve; as a rule, active = well fitted curve in the direction sought with a large enough effect; inconclusive = small, poorly fitted or top-dose-only effect, or another doubt; inactive = no such curve, though single readings can be large; an effect the other way counts as inactive or inconclusive.
SMILES,Cruzain Triton,Cruzain inh noDet
Cc1ccc(S(=O)(=O)N2CCN(Cc3ccc4c(c3)OCO4)CC2)cc1,-,-
COc1ccc(Nc2nc(-c3cc4cccc(OC)c4oc3=O)cs2)cc1,-,?
COc1ccc(N=C2NN=C(c3ccc4c(c3)OCCO4)CS2)cc1,-,25.1µM
CCCSc1nc2c(c(=O)[nH]c(=O)n2C)n1Cc1ccc(C)cc1,-,-
CCOC(=O)c1[nH]c2c(c1Cc1ccccc1)C(=O)CC(c1ccccc1)C2 (configuration not stated),-,-
Cc1ccc(N2CCN(S(=O)(=O)c3ccc(Cl)c4ccccc34)CC2)c(C)c1,-,10µM
O=C(c1ccc2c(c1)N(Cc1ccc(F)cc1)C(=O)c1ccccc1S2(=O)=O)N1CCCC1,-,?
CCc1ccc(C(=O)COC(=O)C(CCSC)NC(=O)c2ccccc2)cc1 (configuration not stated),-,-
COc1ccc(C2=C(C)C(=O)N(Cc3ccc(C(=O)NCc4cccc(C)c4)cc3)S2(=O)=O)cc1,-,25µM
Cc1ccc(Cn2c(SCC(C)C)nc3c2c(=O)[nH]c(=O)n3C)cc1,-,10µM
Cc1cccc(C2=NN(c3ccccc3)[C@@H](C(=O)N3CCOC3=O)[C@@H]2c2ccccc2)c1,-,?
O=C(/C(=C(\[O-])c1ccccc1)[n+]1ccc2ccccc2c1)c1ccc(Cl)cc1,-,25µM
CN(C(=O)COC(=O)CNC(=O)c1sc2ccccc2c1Cl)c1ccccc1,8.9µM,7.9µM
COc1ccc(N2CC(NC(=O)c3ccc4c(c3)OCO4)CC2=O)cc1OC (configuration not stated),-,-
Cc1ccc(CN(C(=O)COc2cccc([N+](=O)[O-])c2)c2ccccn2)o1,-,-
Cc1cc(Cl)ccc1OCC(=O)Nn1c(C)ccc1C,-,2.5µM
CN(C)C(=O)C1CCN(Cc2c[nH]c3ccccc23)CC1,-,-
CCC(=O)Nc1cc(C(=O)OCc2ccc(C(=O)Oc3ccccc3)cc2)ccc1C,-,13µM
CCOC(=O)C1CCCN(C(=O)Cn2ncn3c(cc4sc(CC)cc43)c2=O)C1 (configuration not stated),-,-
CCOc1cc(/C=N\Nc2ccc([N+](=O)[O-])cc2)ccc1OCC(=O)Nc1ccc(C)c(C)c1,-,?
COC(=O)c1ccc(Nc2ncnc3c2cnn3C)cc1,-,-
Cc1ccc(C(=O)NNC(=O)CSc2nnc3c(n2)[nH]c2ccc(F)cc23)cc1,-,?
O=C1OCCN1C(=O)[C@H]1[C@H](c2ccc([N+](=O)[O-])cc2)C(c2ccc(F)cc2)=NN1c1ccc(Br)cc1,-,8.91µM
Cc1c(NC(=O)c2ccc(-c3cccc([N+](=O)[O-])c3)o2)cccc1-c1nc2cc(Cl)ccc2o1,-,3.2µM
CC1=C(C(=O)Nc2ccccc2)C(c2ccccc2C)n2ncc(C(=O)Nc3ccccc3)c2N1 (configuration not stated),-,-
SMILES,Cruzain Triton,Cruzain inh noDet
Cc1ccc(-n2ncc3c(=O)n(Cc4cccc(Cl)c4)cnc32)cc1C,-,-
CC1=CN2C(=N)/C(=C/c3cn(CCCOc4ccccc4C)c4ccccc34)C(=O)N=C2S1,-,3.16µM
O=S(=O)(Nc1nc2ccccc2nc1Nc1cccc(S(=O)(=O)N2CCCCC2)c1)c1ccccc1,-,15.8µM
CN(C(=O)c1cc2c(=O)n3ccccc3nc2n1C)c1ccccc1,-,-
CCCCSCCCNC(=O)CN1C(=O)COc2ccc(S(=O)(=O)N3CCC(C)CC3)cc21,-,-
O=C(Cn1ncn2c(cc3ccccc32)c1=O)NCc1ccc(F)cc1,-,-
Cc1ccc(C(=O)N(Cc2ccco2)Cc2sccc2C)cc1,-,-
Cc1cc(O)cc(O)c1C(=O)OC1(C)C(=O)C=C2C=C(/C=C/CO)OC=C2C1=O (configuration not stated),-,-
COC(=O)c1ccc(C(C(=O)NC2CCCCC2)N(Cc2ccc(F)cc2)C(=O)Cc2cccs2)cc1 (configuration not stated),-,-
O=C(CSc1nc(-c2ccc(F)cc2)[nH]c1-c1ccccc1)NCC1CCCO1 (configuration not stated),-,-
Cc1ccc(Nc2cc(C)c(C#N)c3nc4ccccc4n23)c(C)c1,-,-
CCc1ccc(NC(=O)CCn2c(=O)oc3ccccc32)cc1,-,1.26µM
O=C(Nc1nc2ccc(SC(F)F)cc2s1)c1ccc(NS(=O)(=O)c2ccc(F)c(F)c2)cc1,-,31.6µM
COc1cc(OC)c(NC(=O)N2CCc3c(sc4c3CCCC4)C2c2ccccc2)cc1Cl (configuration not stated),-,10µM
Cc1cccc(CSc2nc3c(c(-c4cccs4)c2C#N)CN(C)CC3)c1,-,-
Cc1ccc(C(=O)c2c(N)c(-c3nc(-c4ccc5c(c4)OCO5)cs3)c3ccccn23)cc1C,-,1.6µM
Cc1cccc(C2=NN(c3ccc(Br)cc3)[C@@H](C(=O)N3CCOC3=O)[C@@H]2c2ccccc2)c1,-,17.8µM
O=C(c1ccco1)N1CCC2(CC1)CCN(C(c1ccccc1)c1ccccc1)CC2,-,-
CCc1ccc2c(c1)c(=O)c(C(=O)c1ccccc1)cn2CC(=O)Nc1ccc(C)c(Cl)c1,-,-
CCc1ccc(S(=O)(=O)c2nnn3c2nc(NC(C)C)c2cc(Cl)ccc23)cc1,-,-
CCC(C(=O)NC1CCCC1)N(C(=O)Cn1nnc(-c2ccc(C)o2)n1)c1cnc2ccccc2c1 (configuration not stated),-,?
Oc1csc(Cc2nc(-c3ccc4ccccc4c3)cs2)n1,-,?
O=C(Cn1cc(S(=O)(=O)N2CCN(c3ccccc3F)CC2)c2ccccc2c1=O)Nc1cccc(C(F)(F)F)c1,-,7.9µM
c1ccc(C(c2cccc3c2ccc2ccccc23)[C@H](c2ccccc2)c2cccc3c2ccc2ccccc23)cc1 (some centres not stated),-,4µM
CCCC/C=C/C(NC(=O)c1ccc(-c2ccccc2)cc1)c1ccccc1 (configuration not stated),-,16µM
SMILES,Cruzain Triton,Cruzain inh noDet
COC(=O)c1c(N)n(-c2cc(Cl)cc(Cl)c2)c2nc3ccccc3nc12,-,-
CCOc1ccc(NC(=O)CSc2nc(C)c(C(=O)Nc3ccccc3)c(-c3ccc(Cl)cc3)c2C#N)cc1,-,-
Cc1nc(N)sc1-c1csc(N(C)c2ccc(O)cc2)n1,13µM,5µM
COc1ccc(-c2cc3ccc(O)c(CN4CCCC4)c3oc2=O)cc1OC,-,-
O=[N+]([O-])c1ccc(N2CCN(S(=O)(=O)c3ccccc3[N+](=O)[O-])CC2)cc1N1CCc2ccccc2C1,-,6.3µM
N#C/C(=C/c1cn(Cc2ccccc2Cl)c2ccccc12)C(=O)Nc1cccc(Cl)c1,-,3.2µM
COC(=O)C1=C(C)N=c2s/c(=C/c3cccs3)c(=O)n2C1c1cccs1 (configuration not stated),-,-
COc1ccc(S(=O)(=O)n2nc(OC(=O)c3cccs3)cc2N)cc1,?,13µM
CCCCCCc1cc2cc(-c3nnc(-c4ccc(C)cc4)o3)c(=O)oc2cc1O,-,-
CCN1CCc2c(sc(NC(=O)c3ccc(S(=O)(=O)N4CCCC(C)C4)cc3)c2C(=O)OC)C1 (configuration not stated),-,-
Cc1cn2c(=O)cc(COc3ccccc3NC(=O)c3ccccc3C)nc2s1,-,-
Cc1cccc(N2CC(C(=O)Nc3nnc(SCC(=O)Nc4nccs4)s3)CC2=O)c1 (configuration not stated),-,6.3µM
CCOC(=O)C1CCN(C(=O)c2cnn(-c3ccc(F)cc3)c2-n2cccc2)CC1,-,-
Oc1ccc(NCc2ccc(OCc3ccccc3)cc2)cc1,-,-
CC1=C(c2ccc(C)c(C)c2)S(=O)(=O)N(Cc2ccc(C(=O)NC(C)c3ccccc3)cc2)C1=O (configuration not stated),-,-
O=C(CN1C(=O)c2cccc3cccc1c23)Nc1cccc(F)c1,-,-

# Compound activity as filed in PubChem.
